Results filed as inconclusive are left out. Entries that show only a call come without a potency. Activity calls are given as the source filed them. Calls come from the whole dose curve; as a rule, active = well fitted curve in the direction sought with a large enough effect; inconclusive = small, poorly fitted or top-dose-only effect, or another doubt; inactive = no such curve, though single readings can be large; an effect the other way counts as inactive or inconclusive.
Potency is the fitted concentration of half-maximal effect.

The target of one assay is Cytochrome P450 3A7 (Homo sapiens) (UniProt P24462). The assay can be described thus: Cytochrome P450 family 3 subfamily A member 7 (CYP3A7) small molecule antagonists: luciferase biochemical qHTS assay (AID 1963596). Note: nearly all actives have a fitted effect of over 40% in size. As to conditions: P450-Glo CYP3A7 enzyme luminescence, 1 h; series mostly up to 57.4 µM. The essentials: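 In this luminescent screen, enzyme and proluciferin substrate meet test compound for 10 min before NADPH regeneration solution drives a 1 h room-temperature reaction; detection reagent halts turnover and luminescence is read 20 min later.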
Cytochrome P450 3A7 (Homo sapiens), sequence (P24462 whole entry, looked up): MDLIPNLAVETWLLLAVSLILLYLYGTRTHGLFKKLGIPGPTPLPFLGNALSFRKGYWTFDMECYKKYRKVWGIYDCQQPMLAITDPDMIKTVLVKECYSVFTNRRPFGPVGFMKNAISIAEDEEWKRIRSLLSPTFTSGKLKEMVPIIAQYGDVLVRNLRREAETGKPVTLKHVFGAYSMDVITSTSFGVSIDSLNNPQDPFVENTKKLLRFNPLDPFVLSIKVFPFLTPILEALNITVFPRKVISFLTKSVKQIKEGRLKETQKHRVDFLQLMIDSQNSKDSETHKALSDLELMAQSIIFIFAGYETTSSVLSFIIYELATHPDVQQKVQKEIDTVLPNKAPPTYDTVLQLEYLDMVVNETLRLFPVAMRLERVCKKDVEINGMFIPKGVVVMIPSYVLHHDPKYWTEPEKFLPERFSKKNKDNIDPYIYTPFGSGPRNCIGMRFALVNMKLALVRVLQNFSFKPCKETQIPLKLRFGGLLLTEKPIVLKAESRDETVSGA
For `O=c1c(-c2ccc(O)cc2)coc2cc(OC3O[C@H](CO)[C@H](O)[C@H](O)[C@H]3O)cc(O)c12` (stereo partly drawn), the Potency result was “inactive”.

`N[C@@H](CSCCCO)C(=O)O`: the Potency result was “inactive”. On to `CCN(CC)CCN`, for which the Potency entry is “inactive”. Turning to `OC[C@]1(O)OC[C@@H](O)[C@H](O)[C@@H]1O`, the Potency entry is “inactive”.

In the case of `NNc1nncc2ccccc12`, the Potency entry is “inactive”. Same read-out and setting: the result for `O=C(Nc1ccc([N+](=O)[O-])cc1)Nc1ccc([N+](=O)[O-])cc1` reads “inactive”; that for `Cc1nc(N)nc(N)c1-c1ccc(Cl)c(Cl)c1`, “inactive”; that for `CCc1ccc(C(=O)C(C)CN2CCCCC2)cc1` (stereo not drawn), 30.9 µM (active).

For `Nc1ccn(C2CO[C@H](CO)O2)c(=O)n1` (stereo partly drawn), the Potency result was “inactive”.

As for `CC(=O)Nc1ccc(OCC(O)CNC(C)C)cc1` (stereo not drawn), the Potency entry is “inactive”.

As to `CC(=O)NC[C@H]1CN(c2ccc(N3CCOCC3)c(F)c2)C(=O)O1`, the Potency entry is “inactive”. With `COc1ccc([C@@H]2CC(=O)c3c(O)cc(O[C@@H]4O[C@H](CO[C@@H]5O[C@@H](C)[C@H](O)[C@@H](O)[C@@H]5O)[C@@H](O)[C@H](O)[C@@H]4O)cc3O2)cc1O`, the Potency result is “inactive”. With `CC(=O)Nc1c(I)c(NC(C)=O)c(I)c(C(=O)O)c1I`, the Potency entry was “inactive”. Regarding `O=C(NCCO[N+](=O)[O-])c1cccnc1`, the Potency result was “inactive”.

`N#C[C@H]1C[C@H]2C[C@@H]2N1C(=O)[C@@H](N)C12CC3CC(CC(O)(C3)C1)C2`: the Potency entry was “inactive”. Turning to `CC1(C)O[C@@H]2C[C@H]3[C@@H]4C[C@H](F)C5=CC(=O)CC[C@]5(C)[C@H]4[C@@H](O)C[C@]3(C)[C@]2(C(=O)CO)O1`, the Potency entry was “inactive”. With `C[C@@H]1C[C@H]2[C@@H]3CCC4=CC(=O)C=C[C@]4(C)[C@@]3(F)[C@@H](O)C[C@]2(C)[C@@]1(O)C(=O)COC(=O)c1ccncc1`, the Potency was 8.71 µM (active). On to `CC1(C)S[C@@H]2[C@H](NC(=O)C(c3ccccc3)S(=O)(=O)O)C(=O)N2[C@H]1C(=O)O` (stereo partly drawn), for which the Potency entry was “inactive”. As to `O=c1[nH]cc(F)c(=O)[nH]1`, the Potency entry was “inactive”.

In the case of `COc1nccc(-c2c(-c3ccc(F)cc3)ncn2C2CCC(O)CC2)n1` (stereo not drawn), the Potency result is “inactive”.

As to `CSc1cccc(Nc2ncc3cc(-c4c(Cl)cccc4Cl)c(=O)n(C)c3n2)c1`, the Potency result is “inactive”. As for `COc1cc(Nc2ncc3c(n2)-c2ccc(Cl)cc2C(c2c(F)cccc2OC)=NC3)ccc1C(=O)O`, the Potency result is “inactive”. As to `Cc1ccc(C(=O)C(C)CN2CCCCC2)cc1` (stereo not drawn), the Potency result is “inactive”.

Test system in the next assay: not listed separately
The assay can be described thus: Quantitative highthroughput screen to assess conditional lethalithy of NOMO1 cells grown in RPMI1640 with untreated serum (RPMI+s) (AID 1963876). Note: nearly all actives have a fitted effect of over 35% in size. The settings on record: NOMO1 AML cells in RPMI+serum, CellTiter-Glo viability, 48 h; series mostly up to 45.8 µM. Summed up: (§1)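 Each medium arm—HPLM with 10% dialyzed FBS, or RPMI1640 with 5 mM glucose and 10% untreated or dialyzed FBS—was screened against an 11-point, 3-fold compound titration for 48 h at 37 °C, with CellTiter-Glo luminescence as endpoint.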
For orientation: ATP-based viability assays read luminescence as a measure of living cells.
As to `CC(C)c1noc(N2CCC(COc3ccc(-c4ccc(S(C)(=O)=O)cc4)nc3)CC2)n1`, the Potency result is “inactive”. On the same count and under the same terms, the result for `CS(=O)(=O)c1ccc([C@@H](O)[C@@H](CO)NC(=O)C(Cl)Cl)cc1` reads “inactive”. Regarding `CCOC(=O)N1CCN([N+]([O-])=NOc2ccc([N+](=O)[O-])cc2C#N)CC1`, the Potency is 3.32 µM (active). Same read-out and setting: the same measure for `CCNC(=O)Nc1ccc(Oc2ncnc(N)c2C=NOC)cc1Cl`: “inactive”; for `O=C(NC[C@H](O)CN1CCc2ccccc2C1)c1cc(NC2COC2)ncn1`: “inactive”. For `CCN(CC)CC#CCOC(=O)C(O)(c1ccccc1)C1CCCCC1` (stereo not drawn), the Potency entry was “inactive”. For the molecule `CNC(=O)c1ccc(-c2cnc3ncc(Cc4ccc5ncccc5c4)n3n2)cc1F`, the Potency entry is “inactive”. In the case of `COc1ccc(CCN2CCN(CCCc3ccccc3)CC2)cc1OC`, the Potency result was “inactive”. On the same count and under the same terms, the result for `CC(S)C(=O)NCC(=O)O` (stereo not drawn) reads “inactive”. In the case of `O=c1c(-c2ccc(O)cc2)coc2cc(OC3O[C@H](CO)[C@H](O)[C@H](O)[C@H]3O)cc(O)c12` (stereo partly drawn), the Potency result is “inactive”. On the same count and under the same terms, the result for `NNc1nncc2ccccc12` reads “inactive”. Same read-out and setting: the result for `Nc1ccn(C2CO[C@H](CO)O2)c(=O)n1` (stereo partly drawn) reads “inactive”; that for `CC(=O)NC[C@H]1CN(c2ccc(N3CCOCC3)c(F)c2)C(=O)O1`, “inactive”. Same read-out and setting: the result for `O=C(NCCO[N+](=O)[O-])c1cccnc1` reads “inactive”; that for `CSc1cccc(Nc2ncc3cc(-c4c(Cl)cccc4Cl)c(=O)n(C)c3n2)c1`, “inactive”; that for `COc1cc(Nc2ncc3c(n2)-c2ccc(Cl)cc2C(c2c(F)cccc2OC)=NC3)ccc1C(=O)O`, 0.0833 µM (active).

Test system in a further assay: not listed separately
The assay can be described thus: Quantitative highthroughput screen to assess conditional lethalithy of NOMO1 cells grown in RPMI1640 with dialyzed fetal bovine serum (RPMI+ds) (AID 1963877). Note: nearly all actives have a fitted effect of over 30% in size. As to conditions: NOMO1 in RPMI+dialyzed FBS viability, ATP luminescence, 48 h; series mostly up to 45.8 µM. Summed up:
as §1
Take `CC(C)c1noc(N2CCC(COc3ccc(-c4ccc(S(C)(=O)=O)cc4)nc3)CC2)n1`: the Potency entry was “inactive”. With `CS(=O)(=O)c1ccc([C@@H](O)[C@@H](CO)NC(=O)C(Cl)Cl)cc1`, the Potency result is “inactive”. With `CCOC(=O)N1CCN([N+]([O-])=NOc2ccc([N+](=O)[O-])cc2C#N)CC1`, the Potency is 2.96 µM (active). Take `CCNC(=O)Nc1ccc(Oc2ncnc(N)c2C=NOC)cc1Cl`: the Potency entry is “inactive”. Consider `O=c1c(O)c(-c2ccc(O)cc2O)oc2cc(O)cc(O)c12`, for which the Potency entry is “inactive”. Consider `O=C(NC[C@H](O)CN1CCc2ccccc2C1)c1cc(NC2COC2)ncn1`, for which the Potency entry is “inactive”.

For the molecule `CCN(CC)CC#CCOC(=O)C(O)(c1ccccc1)C1CCCCC1` (stereo not drawn), the Potency entry was “inactive”.

`CC(S)C(=O)NCC(=O)O` (stereo not drawn): the Potency result is “inactive”. For the molecule `O=c1c(-c2ccc(O)cc2)coc2cc(OC3O[C@H](CO)[C@H](O)[C@H](O)[C@H]3O)cc(O)c12` (stereo partly drawn), the Potency entry is “inactive”. With `NNc1nncc2ccccc12`, the Potency entry was “inactive”.

Take `Nc1ccn(C2CO[C@H](CO)O2)c(=O)n1` (stereo partly drawn): the Potency result was “inactive”.

Turning to `CC(=O)NC[C@H]1CN(c2ccc(N3CCOCC3)c(F)c2)C(=O)O1`, the Potency entry is “inactive”.

Turning to `CSc1cccc(Nc2ncc3cc(-c4c(Cl)cccc4Cl)c(=O)n(C)c3n2)c1`, the Potency result is “inactive”. In the case of `COc1cc(Nc2ncc3c(n2)-c2ccc(Cl)cc2C(c2c(F)cccc2OC)=NC3)ccc1C(=O)O`, the Potency is 0.0662 µM (active).

For the origin of these results see PubChem BioAssay (NCATS).
